Screens as filed in PubChem BioAssay.
The list is not random: actives were taken first. Their share in the collection is about 21%.
D3 antag: qHTS of D3 Dopamine Receptor Antagonist: qHTS; D3R cells, DiscoveRx beta-arrestin luminescence, antagonist mode; active compounds read low; max response, negative = inhibition, %; hit rate 2.5% among 360,000; in the data active = max response below about -50%; inconclusive = no clear call, values can overlap the other calls; note: % is set by controls: 0 for no effect and ±100 for the full control effect
Target sequence (P35462 whole entry, looked up): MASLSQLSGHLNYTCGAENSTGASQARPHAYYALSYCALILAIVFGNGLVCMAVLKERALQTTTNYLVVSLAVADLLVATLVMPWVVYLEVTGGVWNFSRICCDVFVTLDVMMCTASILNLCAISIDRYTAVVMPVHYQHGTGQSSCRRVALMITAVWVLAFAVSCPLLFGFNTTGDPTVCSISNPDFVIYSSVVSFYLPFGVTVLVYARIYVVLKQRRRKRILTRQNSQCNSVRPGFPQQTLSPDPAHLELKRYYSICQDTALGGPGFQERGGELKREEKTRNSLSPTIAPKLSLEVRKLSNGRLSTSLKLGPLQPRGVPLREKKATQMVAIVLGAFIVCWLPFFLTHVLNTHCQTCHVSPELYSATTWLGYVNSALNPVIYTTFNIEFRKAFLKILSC
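Cells plated overnight at 1500 cells/well, then exposed to library compounds with dopamine controls for 90 minutes at 37 degrees C. DiscoveRx reagent added for 30–60 minutes at room temperature; luminescence read, quantitative HTS format.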
D3 ag: qHTS of D3 Dopamine Receptor Agonist: qHTS; AID 652048, 2013; D3R DiscoveRx beta-arrestin cells, luminescence, 90 min; D(3) dopamine receptor (Homo sapiens), P35462; hit rate 0.58% among 410,000; max activation, %; in the data active = max activation above about 30%; note: 0% is about no effect
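Cells at 1500/well, incubated overnight, then treated with pinned compounds (dopamine as control) for 90 min at 37 degrees C. DiscoveRx reagent added for 30 - 60 minutes at room temperature; luminescence read.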
DT40 TDP1 CPT: qHTS for Inhibitors of human tyrosyl-DNA phosphodiesterase 1 (TDP1): qHTS in cells in presence of CPT; AID 686979, 2013; hit rate 12% among 420,000; Potency, µM (doses to about 46.2 µM), for inactives: at the highest dose activity change, negative = growth inhibition, usual class: inhibitors; chicken DT40 Tdp1-/-;hTDP1 cells + 20 nM CPT, ATP luminescence, 48 h; note: potency is the fitted concentration of half-maximal effect; % is set by controls: 0 for no effect and ±100 for the full control effect; nearly all actives have a fitted effect of over 55% in size
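Chicken DT40 Tdp1-/- cells stably complemented with human TDP1 were seeded at 400 cells/well in medium containing 20 nM camptothecin, exposed to pin-transferred compounds, and grown at 37 °C for at least 48 hr. Viability was read as ATP luminescence.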
TDP1 cell noCPT: qHTS for Inhibitors of human tyrosyl-DNA phosphodiesterase 1 (TDP1): qHTS in cells in absence of CPT; hit rate 15% among 420,000; DT40 Tdp1-/- hTDP1 cells, no CPT, ATP luminescence, 48 h; AID 686978, 2013; Potency, µM (titrated, usually from 46.2 µM), inactives show at the highest dose activity change, negative = growth inhibition, usual class: inhibitors; note: potency is the fitted concentration of half-maximal effect; % is set by controls: 0 for no effect and ±100 for the full control effect; nearly all actives have a fitted effect of over 55% in size
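A cellular qHTS used chicken DT40 cells lacking endogenous Tdp1 but carrying stably transfected human TDP1. Compounds were applied without camptothecin, and cell growth kinetics were judged by ATP-dependent luminescence after ≥48 hr.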
IL-1B inflam inh: qHTS for Inhibitors of Inflammasome Signaling: IL-1-beta AlphaLISA Primary Screen; THP-1 LPS/ATP IL-1B secretion, AlphaLISA, 16 h; active compounds read low; activity change, % at 57.5 µM; hit rate 4.7% among 360,000; AID 743279, 2014; in the data active = activity change below about -50%; inconclusive = mostly about -30% to -49%; note: % is set by controls: 0 for no effect and ±100 for the full control effect
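Secreted IL-1B measured by AlphaLISA bead assay after 16 h compound exposure of THP-1 cells; compounds (final up to 57.5 uM) added 1 h before LPS (250 ng/mL) and ATP (1.25 mM) stimulation; lower signal means less secretion.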
ClpP mod: qHTS Assay for Activators of ClpP | Potency, µM (titrated, usually from 57.5 µM), for inactives: top-dose activity change, negative = active | purified B. subtilis ClpP, FRET peptide cleavage, 20 min | AID 651965, 2013 | ATP-dependent Clp protease proteolytic subunit (Bacillus subtilis (strain 168)), P80244 | hit rate 1.9% among 340,000; active = well fitted falling curve with a large enough effect; inconclusive = small, poorly fitted or top-dose-only effect; inactive = no such curve, though single readings can be large or run the other way; note: potency is the fitted concentration of half-maximal effect; the source files actives as falling curves though it sought activators and does not explain the sign; nearly all actives have a fitted effect of over 65% in size
Target sequence (P80244 whole entry, looked up): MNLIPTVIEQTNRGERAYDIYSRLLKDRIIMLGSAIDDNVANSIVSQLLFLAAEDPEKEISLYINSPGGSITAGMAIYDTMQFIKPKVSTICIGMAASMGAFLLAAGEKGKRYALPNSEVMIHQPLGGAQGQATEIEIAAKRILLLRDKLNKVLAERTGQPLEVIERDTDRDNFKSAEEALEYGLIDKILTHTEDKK
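ClpP 10 microg/mL final, pH 8 Tris/KCl buffer with BSA, glycerol, Tween-20; compound pinned in; FRET-FV substrate; RT 20 min; Ex320/Em430; ΔFRET vs ADEP 5.8 microM, DMSO, no enzyme.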
The depositor's hits bear a star. Unless noted, calls come from the whole dose curve; as a rule, active = well fitted inhibition curve with a large enough effect; inconclusive = small, poorly fitted or top-dose-only effect; inactive = flat fitted curve, though single readings scatter.

For Cc1ccc(S(=O)(=O)Cc2ccc(C(=O)N3CCN(c4ccccn4)CC3)o2)cc1 the results were D3 antag -11, D3 ag -4, DT40 TDP1 CPT 12µM*, TDP1 cell noCPT inconclusive, IL-1B inflam inh -1 and ClpP mod -8%.
CC(C)(C)C(=O)Nc1nnc(-c2ccncc2)o1 was read as D3 antag 3, D3 ag 0, DT40 TDP1 CPT -19%, TDP1 cell noCPT 1%, IL-1B inflam inh 27 and ClpP mod inconclusive.
`CCc1ccc(OCCSc2nc(-c3cccc(C)c3)nc3cc(=O)[nH]n23)cc1` gave D3 ag 7, DT40 TDP1 CPT 23µM*, TDP1 cell noCPT inconclusive and ClpP mod -5%.
For COc1ccc(C(=O)N=c2sc3c(C)ccc(OC)c3n2C)cc1OC the results were D3 antag 117, D3 ag 16, DT40 TDP1 CPT 5.2µM*, TDP1 cell noCPT 5.8µM*, IL-1B inflam inh -27 and ClpP mod 4%.
CCOC(=O)c1c(C)[nH]c(C(=O)Cn2c(=O)c3c(ncn3CC)n(Cc3ccccc3)c2=O)c1C was read as D3 antag 28, D3 ag 7, DT40 TDP1 CPT 26µM*, TDP1 cell noCPT inconclusive, IL-1B inflam inh -10 and ClpP mod 2%.
Screening Cc1ccccc1-c1cc(NCc2cccnc2)ncn1 returned DT40 TDP1 CPT -6% and TDP1 cell noCPT 10%.
COc1ncc2ncc(=O)n(CCc3ccccc3)c2n1 was read as DT40 TDP1 CPT -27% and TDP1 cell noCPT -15%.
Screening Clc1cccc(N2CCN(Cc3ccc(Br)o3)CC2)c1 returned D3 antag -60*, D3 ag -27, DT40 TDP1 CPT -22%, TDP1 cell noCPT 7%, IL-1B inflam inh 15 and ClpP mod -2%.
Screening CCOC(=O)c1sc(C)c2c1NC1(CCCCCC1)NC2=O returned D3 antag -4, D3 ag -4, DT40 TDP1 CPT -32%, TDP1 cell noCPT inconclusive, IL-1B inflam inh -12 and ClpP mod inconclusive.
Screening c1ccc2[nH]c(-c3ccc4c(c3)OCO4)nc2c1 returned D3 antag 13, D3 ag -2, DT40 TDP1 CPT inconclusive and TDP1 cell noCPT 18µM*.
For CCC(=O)N1CCN(c2nc3c(C)cccc3s2)CC1 the results were D3 ag 4, DT40 TDP1 CPT inconclusive, TDP1 cell noCPT inconclusive and ClpP mod 2%.
Screening COc1cccc2c(SCC(=O)N/N=C/c3ccc(O)cc3O)cc(C)nc12 returned D3 antag 6, D3 ag 19, DT40 TDP1 CPT inconclusive, TDP1 cell noCPT 10µM* and IL-1B inflam inh -88*.
Cc1coc2c(C)c3oc(=O)c(CCC(=O)NCCc4ccccc4F)c(C)c3cc12 was read as D3 ag -7, DT40 TDP1 CPT inconclusive, TDP1 cell noCPT 16µM* and ClpP mod inconclusive.
Screening CNC(=O)NC(=O)COC(=O)c1ccc(-n2c(C)ccc2C)cc1 returned D3 antag 23, D3 ag 6, DT40 TDP1 CPT inconclusive, TDP1 cell noCPT inconclusive, IL-1B inflam inh 0 and ClpP mod -2%.
Screening Cn1c(N/N=C/c2cc3ccccc3nc2Cl)nc2ccccc21 returned D3 antag -9, D3 ag -2, DT40 TDP1 CPT 3.3µM*, TDP1 cell noCPT 2.6µM*, IL-1B inflam inh 11 and ClpP mod 2%.
CCOc1ccc(CCNC(=O)c2cc(C)nc3ccccc23)cc1OCC was read as D3 antag 28, D3 ag 2, DT40 TDP1 CPT -29%, TDP1 cell noCPT 1%, IL-1B inflam inh 25 and ClpP mod 0%.
Screening CCOC(=O)C1=CCC(c2ccc(C)cc2)N(S(=O)(=O)c2ccc(C)cc2)C1 (stereo not drawn) returned D3 antag -24, D3 ag -7, DT40 TDP1 CPT 23µM*, TDP1 cell noCPT 18µM*, IL-1B inflam inh 28 and ClpP mod -6%.
For COc1cc(OC)cc(C(=O)Nn2cc(C(=O)Nc3ccc(F)cc3F)c3ccccc3c2=O)c1 the results were D3 antag 3, D3 ag 2, DT40 TDP1 CPT 13µM*, TDP1 cell noCPT inconclusive, IL-1B inflam inh -21 and ClpP mod -3%.
Screening CC(C)Cn1c2c(c(=O)[nH]c1=O)C(C(F)(F)F)(C(F)(F)F)N=C(CCC1CCCCC1)N2 returned D3 antag 3, D3 ag 13, DT40 TDP1 CPT 6.5µM*, TDP1 cell noCPT 4.1µM*, IL-1B inflam inh -6 and ClpP mod -9%.
For CCN1C(=O)[C@H]2[C@H]3CN=C(SCc4ccc(OC)cc4)N3[C@@](CC)(C(=O)OC)[C@H]2C1=O the results were D3 antag 0, D3 ag 2, DT40 TDP1 CPT 9%, TDP1 cell noCPT -1%, IL-1B inflam inh 12 and ClpP mod -1%.
For Cc1cccc(NC(=O)CSc2nc(=O)n(CCN3CCOCC3)c3c2CCC3)c1 the results were D3 ag -6, DT40 TDP1 CPT 0%, TDP1 cell noCPT -3% and ClpP mod -7%.
`Cc1ccc(C2N=C(N)Nc3nc4ccccc4n32)cc1` (stereo not drawn) gave D3 antag 0, D3 ag -3, DT40 TDP1 CPT inconclusive, TDP1 cell noCPT inconclusive, IL-1B inflam inh -5 and ClpP mod -3%.
Screening Cc1cc(C)n2c(Nc3c(C)cccc3C)c(-c3ccccn3)nc2n1 returned D3 antag -70*, D3 ag -12, DT40 TDP1 CPT 5.8µM*, TDP1 cell noCPT 7.3µM*, IL-1B inflam inh 183 and ClpP mod -2%.
`CCOC(=O)C1(CC2CC2)CCN(Cc2cnc(-c3ccc(OC)cc3)nc2)CC1` gave D3 antag -4, D3 ag -4, DT40 TDP1 CPT inconclusive, TDP1 cell noCPT 16µM*, IL-1B inflam inh 33 and ClpP mod -2%.
